Records with an inconclusive call do not appear. The source made the active and inactive calls. Unless noted, calls follow the shape of the dose curve; as a rule, active = well fitted curve in the direction sought with a large enough effect; inconclusive = small, poorly fitted or top-dose-only effect, or another doubt; inactive = no such curve, though single readings can be large; an effect the other way counts as inactive or inconclusive.
Experiments:
[1] = target: Lysosomal acid glucosylceramidase (Homo sapiens) (UniProt P04062); assay: Glucocerebrosidase-p2 (AID 348; in the data active = potency below about 10 µM; also: potency is read from the fitted curve at half-maximal effect); settings: purified GBA, blue fluorogenic substrate, 40 min
Lysosomal acid glucosylceramidase (Homo sapiens), sequence (P04062 whole entry, looked up): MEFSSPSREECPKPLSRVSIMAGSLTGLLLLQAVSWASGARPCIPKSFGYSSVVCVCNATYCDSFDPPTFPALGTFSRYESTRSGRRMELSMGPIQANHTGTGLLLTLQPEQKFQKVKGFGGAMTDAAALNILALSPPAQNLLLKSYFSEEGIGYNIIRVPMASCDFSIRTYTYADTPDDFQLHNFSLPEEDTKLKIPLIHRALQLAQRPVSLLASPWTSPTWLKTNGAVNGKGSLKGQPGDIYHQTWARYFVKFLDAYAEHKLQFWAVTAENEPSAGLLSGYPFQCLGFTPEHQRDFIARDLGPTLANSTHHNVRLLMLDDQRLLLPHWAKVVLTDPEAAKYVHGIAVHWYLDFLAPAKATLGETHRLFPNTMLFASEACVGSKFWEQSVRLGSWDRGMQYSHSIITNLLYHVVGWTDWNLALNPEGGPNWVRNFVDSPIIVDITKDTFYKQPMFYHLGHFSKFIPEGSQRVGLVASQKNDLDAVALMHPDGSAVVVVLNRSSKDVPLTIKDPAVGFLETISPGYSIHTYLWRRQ
Outline: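 Compounds titrated from 0.6 nM upwards against 0.2 nM enzyme in pH 5.9 citric acid/KH2PO4, taurocholate, tween-20; blue fluorogenic substrate 80 uM, 40 min room temperature, stopped and read Ex 365/Em 440 for AC50.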

[2] = AP1 Signaling Pathway (AID 357; active = well fitted curve in either direction with a large enough effect, not every such curve was filed as active;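 also: ME-180 reporter cells stimulated with EGF at its EC50 level; % is scaled to controls: 0 for no effect and ±100 for the full control effect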); settings: ME-180 AP-1-bla reporter, EGF-induced, beta-lactamase ratio, 5 h; at 7.69 µM (top of the series) unless noted
Outline: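 Beta-lactamase reporter under AP-1 response element, ME-180 background. Stimulus: EC50 EGF. Compound exposure 5 h, 37 °C. Detection: CCF4, 2.5 h RT, 460/530 nm. Values: AC50 from titration.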

[3] = target: Cytochrome P450 1A2 (Homo sapiens) (UniProt P05177); assay: p450-cyp1a2 (AID 410; calls by dose curve; also: potency is read from the fitted curve at half-maximal effect)
Cytochrome P450 1A2 (Homo sapiens), sequence (P05177 whole entry, looked up): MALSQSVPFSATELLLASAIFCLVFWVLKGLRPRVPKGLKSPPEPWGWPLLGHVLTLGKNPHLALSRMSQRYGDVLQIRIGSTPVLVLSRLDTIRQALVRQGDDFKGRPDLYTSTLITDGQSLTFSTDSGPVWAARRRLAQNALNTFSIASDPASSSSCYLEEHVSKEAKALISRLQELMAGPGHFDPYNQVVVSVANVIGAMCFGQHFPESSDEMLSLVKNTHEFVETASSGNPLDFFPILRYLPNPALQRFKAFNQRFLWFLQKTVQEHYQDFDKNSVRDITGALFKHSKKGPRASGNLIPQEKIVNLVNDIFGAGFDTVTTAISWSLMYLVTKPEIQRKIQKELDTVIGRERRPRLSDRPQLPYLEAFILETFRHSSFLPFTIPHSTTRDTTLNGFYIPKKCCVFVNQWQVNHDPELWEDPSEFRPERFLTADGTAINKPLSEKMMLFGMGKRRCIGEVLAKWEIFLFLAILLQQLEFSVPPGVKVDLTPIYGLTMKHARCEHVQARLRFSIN
Outline: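 Inhibition was calculated relative to 57 uM furafylline (full inhibition). The reaction used human CYP1A2 at 20nM with Luciferin-ME at its Km, 100uM, driven by an NADPH-regenerating system for 60 min at room temperature.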

[4] = NFAT Signaling Pathway (AID 444; active = well fitted curve in either direction with a large enough effect, not every such curve was filed as active;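 also: carbachol stimulus at about its EC50 of 1 µM final; % is scaled to controls: 0 for no effect and ±100 for the full control effect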); settings: Jurkat NFAT-bla M1, carbachol, beta-lactamase ratio, 5 h; at 7.69 µM (top of the series) unless noted
Outline: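 Read-out: CCF4 FRET ratio (460 nm/530 nm) after 1 h RT dye loading, used for %activity and AC50 from titration series. Cells: Jurkat NFAT-β-lactamase/M1 line, treated with compound plus 1 uM carbachol for 5 h, 37 °C.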

[5] = Stat Signaling Pathway (AID 446; active = well fitted curve in either direction with a large enough effect, not every such curve was filed as active;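 also: ME-180 cervical cancer cells given 40 pM IL-6 alongside compound; SIE-controlled beta-lactamase reporter measured as 460/530 nm FRET emission ratio; % is scaled to controls: 0 for no effect and ±100 for the full control effect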); settings: ME-180 (cervical carcinoma) SIE beta-lactamase reporter, IL-6 stimulated, 5 h; at 7.69 µM (top of the series) unless noted
Outline: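 IL-6/STAT signaling read in ME-180 cells via an SIE beta-lactamase reporter. Stimulus was 40 pM IL-6 (its AC50) for 5 hrs, so both activation and inhibition register.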

[6] = target: Glucocorticoid receptor (Homo sapiens) (UniProt P04150); assay: GR-EFC Redistribution (AID 451; calls by dose curve; also: potency is read from the fitted curve at half-maximal effect); settings: CHO-K1 GR-EFC translocation, beta-gal luminescence, 2 h
Glucocorticoid receptor (Homo sapiens), sequence (P04150 whole entry, looked up, the tested form may be a part): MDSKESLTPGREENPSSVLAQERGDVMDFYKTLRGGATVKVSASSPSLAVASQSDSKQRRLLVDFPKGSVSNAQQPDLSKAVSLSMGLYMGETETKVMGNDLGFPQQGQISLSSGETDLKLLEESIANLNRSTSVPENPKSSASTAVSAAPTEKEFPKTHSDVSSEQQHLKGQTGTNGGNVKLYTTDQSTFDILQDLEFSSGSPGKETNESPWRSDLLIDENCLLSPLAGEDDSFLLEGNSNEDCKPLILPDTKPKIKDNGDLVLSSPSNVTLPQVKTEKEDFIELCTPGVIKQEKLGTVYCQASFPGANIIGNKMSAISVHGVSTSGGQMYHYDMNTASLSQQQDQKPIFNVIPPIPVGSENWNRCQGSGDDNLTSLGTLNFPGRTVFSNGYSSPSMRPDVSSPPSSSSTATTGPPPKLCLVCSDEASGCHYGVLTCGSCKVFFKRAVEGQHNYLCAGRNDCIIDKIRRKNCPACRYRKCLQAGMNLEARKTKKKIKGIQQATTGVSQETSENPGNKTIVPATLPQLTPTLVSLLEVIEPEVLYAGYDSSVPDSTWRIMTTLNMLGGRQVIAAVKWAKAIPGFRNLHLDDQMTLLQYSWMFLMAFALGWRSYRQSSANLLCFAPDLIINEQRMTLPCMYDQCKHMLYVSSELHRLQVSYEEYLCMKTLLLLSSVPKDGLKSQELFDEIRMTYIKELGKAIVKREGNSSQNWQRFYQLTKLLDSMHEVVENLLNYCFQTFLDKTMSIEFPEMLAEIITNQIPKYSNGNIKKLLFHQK
Outline: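 Translocation of GR-ED fusion to nuclear EA restores b-gal, read by luminescence after 1 h room-temperature detection. Engineered CHO-K1 biosensor cells, 1,000/well, exposed 2 h at 37 C to titrations up to 46 uM final.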

[7] = target: Cytochrome P450 3A4 (Homo sapiens) (UniProt P08684); assay: qHTS Assay for Activators of Cytochrome P450 3A4 (AID 885); also: nearly all actives have a fitted effect of over 65% in size
Cytochrome P450 3A4 (Homo sapiens), sequence (P08684 whole entry, looked up): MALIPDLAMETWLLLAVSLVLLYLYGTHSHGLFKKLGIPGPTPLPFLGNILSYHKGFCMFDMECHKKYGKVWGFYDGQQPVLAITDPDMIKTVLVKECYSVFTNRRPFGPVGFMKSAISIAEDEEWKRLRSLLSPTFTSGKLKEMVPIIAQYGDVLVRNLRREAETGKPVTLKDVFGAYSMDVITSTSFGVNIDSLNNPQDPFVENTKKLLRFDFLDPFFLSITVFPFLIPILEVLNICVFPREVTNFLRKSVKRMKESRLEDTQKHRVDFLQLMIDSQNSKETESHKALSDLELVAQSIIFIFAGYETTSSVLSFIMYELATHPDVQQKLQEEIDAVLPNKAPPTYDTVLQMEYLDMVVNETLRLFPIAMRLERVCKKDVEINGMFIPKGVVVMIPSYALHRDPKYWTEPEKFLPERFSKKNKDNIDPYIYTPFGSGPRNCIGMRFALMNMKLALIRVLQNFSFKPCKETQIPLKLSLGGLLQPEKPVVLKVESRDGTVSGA
Outline: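 Quantitative HTS format: compounds preincubated with 20nM human CYP3A4 and Luciferin-PPXE substrate at KM, reaction started by NADPH regeneration, stopped after 60 min, luciferase luminescence read 20 min later.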

[8] = target: Cytochrome P450 2C19 (Homo sapiens) (UniProt P33261); assay: qHTS Assay for Inhibitors and Substrates of Cytochrome P450 2C19 (AID 899); also: potency is read from the fitted curve at half-maximal effect; nearly all actives have a fitted effect of over 60% in size
Cytochrome P450 2C19 (Homo sapiens), sequence (P33261 whole entry, looked up): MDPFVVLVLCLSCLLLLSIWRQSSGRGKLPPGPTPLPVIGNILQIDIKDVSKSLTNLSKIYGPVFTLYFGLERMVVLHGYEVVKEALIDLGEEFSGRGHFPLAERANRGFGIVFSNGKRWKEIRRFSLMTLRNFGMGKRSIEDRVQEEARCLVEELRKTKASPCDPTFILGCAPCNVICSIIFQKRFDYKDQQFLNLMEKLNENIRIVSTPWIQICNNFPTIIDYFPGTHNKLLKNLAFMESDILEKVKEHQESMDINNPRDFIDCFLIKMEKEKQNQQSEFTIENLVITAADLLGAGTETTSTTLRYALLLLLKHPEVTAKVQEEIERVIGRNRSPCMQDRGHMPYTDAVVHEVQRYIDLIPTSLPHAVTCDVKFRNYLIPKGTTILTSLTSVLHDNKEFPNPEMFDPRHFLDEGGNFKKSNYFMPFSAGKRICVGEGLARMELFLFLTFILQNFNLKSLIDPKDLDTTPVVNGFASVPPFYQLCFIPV
Outline: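 Reactions contain 5nM enzyme, 10uM Luciferin-H EGE (KM) and 50mM KPO4; compound preincubates 10 min at 37C, NADPH regeneration starts turnover for 60 min. Luminescence after detection reagent gives activity.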

[9] = target: Dual specificity protein kinase CLK4 (Homo sapiens) (UniProt Q9HAZ1); assay: qHTS Assay for Inhibitors of CDC-like Kinase 4 (Kinase-Glo Assay) (AID 1770); also: potency is read from the fitted curve at half-maximal effect; nearly all actives have a fitted effect of over 65% in size
Dual specificity protein kinase CLK4 (Homo sapiens), sequence (Q9HAZ1 whole entry, looked up): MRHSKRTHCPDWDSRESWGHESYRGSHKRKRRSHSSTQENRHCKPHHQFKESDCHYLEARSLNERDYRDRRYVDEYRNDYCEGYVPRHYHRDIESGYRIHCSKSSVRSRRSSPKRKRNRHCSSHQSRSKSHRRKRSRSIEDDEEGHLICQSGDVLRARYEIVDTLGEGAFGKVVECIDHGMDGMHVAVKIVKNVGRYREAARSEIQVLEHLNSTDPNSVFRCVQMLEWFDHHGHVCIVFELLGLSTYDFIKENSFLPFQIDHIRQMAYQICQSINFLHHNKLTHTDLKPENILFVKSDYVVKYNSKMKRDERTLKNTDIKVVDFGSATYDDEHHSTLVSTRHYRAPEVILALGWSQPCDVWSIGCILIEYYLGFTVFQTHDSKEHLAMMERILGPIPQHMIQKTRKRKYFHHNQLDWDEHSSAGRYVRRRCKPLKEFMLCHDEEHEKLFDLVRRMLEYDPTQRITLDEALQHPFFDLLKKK
Outline: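 Inhibition was judged from remaining ATP, measured by Ultra-Glo luciferase bioluminescence after Clk4 (25 nM) had acted on RS peptide at 1 uM ATP for 4.5 hours, room temperature.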

[10] = target: Dual specificity protein kinase CLK4 (Homo sapiens) (UniProt Q9HAZ1); assay: qHTS Assay for Inhibitors of CDC-like Kinase 4 (ADP-Glo Assay) (AID 1771); also: potency is read from the fitted curve at half-maximal effect; nearly all actives have a fitted effect of over 70% in size
Outline: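 Kinase reaction: Clk4 at 25 nM, RS repeat peptide substrate at 100 uM, ATP at 1 uM, 1 hr, room temperature. Product ADP detected as luciferase signal via ADP-Glo.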

[11] = target: Dual specificity protein kinase CLK4 (Homo sapiens) (UniProt Q9HAZ1); assay: qHTS Assay for Inhibitors of CDC-like Kinase 4 (ADP-FP Assay) (AID 1795); also: potency is read from the fitted curve at half-maximal effect; nearly all actives have a fitted effect of over 60% in size
Outline: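 Inhibition of ADP formation by 6.25 nM Clk4 is measured using 1 uM ATP and 100 uM RS repeat peptide over one hour. Produced ADP displaces a fluorescent tracer from antibody, lowering polarization.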

[12] = target: Ubiquitin carboxyl-terminal hydrolase 1 (Homo sapiens) (UniProt O94782); assay: Inhibitors of USP1/UAF1: Pilot qHTS (AID 504865);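 also: rhodamine fluorescence freed from ubiquitin-rhodamine substrate followed over time; top concentration of the series differs between compounds; % is scaled to controls: 0 for no effect and ±100 for the full control effect; nearly all actives have a fitted effect of over 35% in size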
Ubiquitin carboxyl-terminal hydrolase 1 (Homo sapiens), sequence (O94782 whole entry, looked up): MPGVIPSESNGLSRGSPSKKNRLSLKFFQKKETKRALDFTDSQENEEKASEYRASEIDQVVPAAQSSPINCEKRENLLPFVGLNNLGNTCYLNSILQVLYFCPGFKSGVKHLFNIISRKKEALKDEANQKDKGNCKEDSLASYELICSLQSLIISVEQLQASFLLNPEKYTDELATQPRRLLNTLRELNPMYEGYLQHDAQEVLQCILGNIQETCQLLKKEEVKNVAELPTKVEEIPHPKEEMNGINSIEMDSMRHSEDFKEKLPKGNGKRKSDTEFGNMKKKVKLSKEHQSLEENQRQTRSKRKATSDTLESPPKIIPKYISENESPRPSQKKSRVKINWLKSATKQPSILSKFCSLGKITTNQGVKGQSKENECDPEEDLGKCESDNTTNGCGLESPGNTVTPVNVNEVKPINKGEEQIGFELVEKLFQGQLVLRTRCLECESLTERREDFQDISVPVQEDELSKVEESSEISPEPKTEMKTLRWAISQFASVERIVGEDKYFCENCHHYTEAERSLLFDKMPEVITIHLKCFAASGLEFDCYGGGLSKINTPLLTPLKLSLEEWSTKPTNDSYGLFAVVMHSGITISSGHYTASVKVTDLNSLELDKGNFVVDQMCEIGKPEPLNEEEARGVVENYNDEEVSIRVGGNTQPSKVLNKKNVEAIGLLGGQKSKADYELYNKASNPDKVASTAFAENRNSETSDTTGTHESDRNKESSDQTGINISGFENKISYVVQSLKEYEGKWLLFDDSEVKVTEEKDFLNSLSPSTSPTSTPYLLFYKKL
Outline: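 Kinetic fluorescence assay: 1nM USP1/UAF1, 15 min compound preincubation, then 150nM Ub-Rho; 480/540 nm.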

[13] = target: Calcium and integrin-binding protein 1 (Homo sapiens) (UniProt Q99828); assay: Primary qHTS for Identification of Calcium Integrin Binding Protein 1 (CIB1) Competitor (AID 1508620);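 also: GST tagged CIB1 binding a fluorescein labelled alphaIIb integrin peptide tracer; top concentration of the series differs between compounds; % is scaled to controls: 0 for no effect and ±100 for the full control effect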
Calcium and integrin-binding protein 1 (Homo sapiens), sequence (Q99828 whole entry, looked up): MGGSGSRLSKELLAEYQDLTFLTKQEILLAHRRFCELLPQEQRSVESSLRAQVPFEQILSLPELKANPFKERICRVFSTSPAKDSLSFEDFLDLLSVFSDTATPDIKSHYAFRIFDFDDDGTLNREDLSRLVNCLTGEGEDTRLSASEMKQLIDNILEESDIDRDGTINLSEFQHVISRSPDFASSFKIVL
Outline: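 CIB1-GST (1 uM final) and compound incubated 15 min at room temperature before adding FITC-alphaIIb peptide tracer (100 nM final). Competition for binding read by fluorescence polarization (ex 480, em 540) after another 15 min at room temperature.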

[14] = Primary qHTS for small molecule stabilizers of the endoplasmic reticulum resident proteome: Secreted ER Calcium Modulated Protein (SERCaMP) assay (AID 1508630); also: % is scaled to controls: 0 for no effect and ±100 for the full control effect
Outline: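 GLuc-SERCaMP-expressing SH-SY5Y cells, pretreated 16 h with compound, are challenged with thapsigargin to empty ER calcium stores; after 4 h, coelenterazine is added directly to the medium and luminescence is imaged.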

[15] = target: Glucocorticoid receptor (Homo sapiens) (UniProt P04150); assay: GR-GFP Redistribution (AID 450;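 active = compounds whose dose series gives a full or clear partial fitted curve of increased nuclear translocation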; also: potency is read from the fitted curve at half-maximal effect); settings: U2OS GR-GFP nuclear translocation, laser cytometry, 2 h
[16] = target: Mitogen-activated protein kinase 10 (Mus musculus) (UniProt Q61831); assay: JNK3 AlphaScreen Assay (AID 530; active = well fitted curve in either direction with a large enough effect, not every such curve was filed as active)
Outline: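 Room-temperature AlphaScreen kinase assay; pre-activated HepG2 lysate as JNK3 source, biotin-GST-cJun(1-79) substrate, 10 uM ATP, compound 15 min preincubation.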

[17] = target: Cytochrome P450 2D6 (Homo sapiens) (UniProt P10635); assay: qHTS Assay for Inhibitors and Substrates of Cytochrome P450 2D6 (AID 891); also: potency is read from the fitted curve at half-maximal effect; nearly all actives have a fitted effect of over 60% in size
Cytochrome P450 2D6 (Homo sapiens), sequence (P10635 whole entry, looked up): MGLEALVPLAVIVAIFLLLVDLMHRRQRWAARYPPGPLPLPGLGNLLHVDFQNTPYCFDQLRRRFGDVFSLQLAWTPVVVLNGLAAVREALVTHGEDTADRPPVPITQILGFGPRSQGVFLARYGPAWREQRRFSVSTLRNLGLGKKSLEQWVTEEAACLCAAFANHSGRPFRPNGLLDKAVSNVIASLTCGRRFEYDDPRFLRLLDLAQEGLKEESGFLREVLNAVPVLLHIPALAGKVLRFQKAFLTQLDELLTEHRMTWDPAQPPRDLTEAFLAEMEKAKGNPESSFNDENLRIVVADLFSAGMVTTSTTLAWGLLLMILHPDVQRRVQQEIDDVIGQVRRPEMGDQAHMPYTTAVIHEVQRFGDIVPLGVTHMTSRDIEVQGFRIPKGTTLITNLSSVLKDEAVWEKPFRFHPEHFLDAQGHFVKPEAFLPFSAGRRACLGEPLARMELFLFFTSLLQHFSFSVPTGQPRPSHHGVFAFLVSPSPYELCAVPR
Outline: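 Human CYP2D6 (5 nM) with 30 uM Luciferin-ME EGE (at Km) in 100 mM KPO4, compound preincubated 10 min, then NADPH regeneration system for 60 min at room temperature. Luciferin read by luminescence; normalized to 1.43 uM quinidine.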

[18] = Confirmation and Secondary Assay for Modulators of Hemoglobin Beta Chain Splicing at IVS2 654 locus (AID 910);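 also: HeLa cells stably carrying EGFP split by mutant beta-globin IVS2-654 intron; per-well total GFP intensity by laser scanning cytometry after 2-day treatment; % of control where 0% means no effect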
Outline: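 Readout: per-well total peak green fluorescence (488 nm ex, 500–520 nm em) from objects 5–250 µm, reflecting correct splicing of an EGFP-654 reporter. Compounds were applied for 2 days at 37 °C to overnight-plated HeLa EGFP-654 cells; controls were DMSO and 500 nM IVS2-654 PNA.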

[19] = Confirmation and Secondary Assay for Modulators of Hemoglobin Beta Chain Splicing at IVS2 705 locus (AID 930);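 also: HeLa cells stably expressing the EGFP-705 splicing reporter; GFP fluorescence per well restored by corrected splicing of the IVS2-705 intron in EGFP; % of control where 0% means no effect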
Outline: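 HeLa IVS2-705 EGFP reporter cells, 500/well, compound 2 d at 37C; correct splicing yields fluorescent EGFP. Control: 500 nM antisense PNA. Read-out: total peak GFP intensity.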

[20] = qHTS Assay for Lipid Storage Modulators (AID 1519; calls by dose curve); settings: Drosophila S3 cells, BODIPY lipid droplet/cell ratio, laser cytometry, cells loaded with oleic acid
Outline: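 Cells seeded at 5,000 per well were treated with compounds over a concentration series and loaded with oleic acid (400 uM, as added). Lipid droplet fluorescence (488 nm excitation, 500-530 nm channel) was read by laser-scanning cytometry and normalized to 20 uM Triacsin C.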

c1cncc(CNc2ccnc(-c3ccc4c(c3)OCO4)n2)c1
Potency [1]: > 11.4 µM (inactive)
activity change, negative = inhibition [2]: -20.8% (inactive)
Potency [3]: 0.126 µM (active)
activity change, negative = inhibition [4]: 16% (inactive)
activity, negative = inhibition [5]: -10.6% (inactive)
Potency [6]: > 46 µM (inactive)
Potency [7]: inactive
Potency [8]: 5.01 µM (active)
Potency [9]: 0.0631 µM (active)
Potency [10]: 0.1 µM (active)
Potency [11]: 0.0447 µM (active)
Potency [12]: inactive
Potency [13]: inactive
Potency [14]: inactive

c1nc(N2CCC(N3CCCC3)CC2)c2cc(-c3ccc4c(c3)OCO4)ccc2n1
Potency [13]: inactive

Cc1noc(Nc2sc3c(c2-c2nc4ccccc4s2)CCNC3)n1
Potency [13]: inactive

Cc1ccnc(NC(=S)NCCN(C)c2cccc(C(F)(F)F)c2)c1
Potency [13]: inactive

Cc1ccc(-c2ccc(=O)n(CC(=O)NCCCN(C)C)n2)cc1
Potency [13]: inactive

CN(Cc1ccco1)c1ncnc2ccc(-c3cccnc3)cc12
Potency [1]: > 11.4 µM (inactive)
Potency [3]: 0.316 µM (active)
activity, negative = inhibition [5]: -12.5% (inactive)
Potency [15]: > 46 µM (inactive)
Potency [6]: > 46 µM (inactive)
outcome [16]: inactive
Potency [7]: inactive
Potency [17]: 2 µM (active)
outcome [18]: inactive
outcome [19]: inactive
activity change, negative = inhibition ([20]; at 57.5 µM (top of the series)): 2.3% (inactive)
max response ([20]; measured here: cell count channel max response): -8.64%
max response ([20]; measured here: lipid channel max response): -5.56%
Potency [12]: inactive
Potency [13]: inactive
Potency [14]: inactive

Cc1cn([C@H]2C[C@H](N[S+](=O)([O-])c3ccc4c(c3)OCCO4)[C@@H](CO)O2)c(=O)[nH]c1=O
Potency [13]: inactive
